Records with an inconclusive call do not appear. Active and inactive are the calls of the source. Unless noted, calls follow the shape of the dose curve; as a rule, active = well fitted curve in the direction sought with a large enough effect in the repeat runs; inconclusive = weak or mixed curves; inactive = no such curve, though single readings can be large; an effect the other way counts as inactive or inconclusive.
How the values were obtained:
[1] = qHTS assay to test for compound auto fluorescence at 535 nm (green) in HEK293 cells (AID 720680)
[2] = qHTS assay to test for compound auto fluorescence at 460 nm (blue) in HEK293 cell free culture (AID 720681)
How it was run: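 Blue fluorescence (Ex 405/Em 460 nm, triamterene-equivalent) was read immediately after pin transfer of compound or DMSO into medium (DMEM, 10% FBS) without cells.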

[3] = qHTS assay to test for compound auto fluorescence at 535 nm (green) in HEK293 cell free culture (AID 720682)
How it was run: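 No cells present: wells hold DMEM supplemented with 10% FBS, into which compound or vehicle is pinned. Green emission is then recorded (485 nm excitation, 535 nm emission) and scaled to fluorescein.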

[4] = qHTS assay to test for compound auto fluorescence at 590 nm (red) in HEK293 cell free culture (AID 720683)
How it was run: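 Red-channel autofluorescence of compounds in culture medium (DMEM, 10% FBS), no cells, measured at 540/590 nm. Rose Bengal sodium is the reference fluorophore for equivalence.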

[5] = qHTS assay to test for compound auto fluorescence at 590 nm (red) in HepG2 cell free culture (AID 720684)
How it was run: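 Cell-free; medium MEM + 10% FBS; compound or DMSO added by pintool; read Ex 540/Em 590 nm; Rose Bengal sodium as red reference fluorophore.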

[6] = qHTS assay to test for compound auto fluorescence at 535 nm (green) in HepG2 cell free culture (AID 720686)
[7] = qHTS assay to test for compound auto fluorescence at 460 nm (blue) in HepG2 cells (AID 720687)
How it was run: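 Blue-channel autofluorescence (Ex/Em 405/460 nm, triamterene-equivalent) was measured after 1 hr compound exposure at 37 C, 5% CO2. Cells were HepG2, plated overnight at 37 C in MEM plus 10% FBS.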

[8] = target: Glucocorticoid receptor (Homo sapiens) (UniProt P04150); assay: qHTS assay to identify small molecule agonists of the glucocorticoid receptor (GR) signaling pathway (AID 720691; active = well fitted activation curve with a large enough effect in the signal ratio in the repeat runs, not every such curve was filed as active; the % refers to the signal ratio; also: potency is read from the fitted curve at half-maximal effect)
Sequence of Glucocorticoid receptor (Homo sapiens) (P04150 whole entry, looked up): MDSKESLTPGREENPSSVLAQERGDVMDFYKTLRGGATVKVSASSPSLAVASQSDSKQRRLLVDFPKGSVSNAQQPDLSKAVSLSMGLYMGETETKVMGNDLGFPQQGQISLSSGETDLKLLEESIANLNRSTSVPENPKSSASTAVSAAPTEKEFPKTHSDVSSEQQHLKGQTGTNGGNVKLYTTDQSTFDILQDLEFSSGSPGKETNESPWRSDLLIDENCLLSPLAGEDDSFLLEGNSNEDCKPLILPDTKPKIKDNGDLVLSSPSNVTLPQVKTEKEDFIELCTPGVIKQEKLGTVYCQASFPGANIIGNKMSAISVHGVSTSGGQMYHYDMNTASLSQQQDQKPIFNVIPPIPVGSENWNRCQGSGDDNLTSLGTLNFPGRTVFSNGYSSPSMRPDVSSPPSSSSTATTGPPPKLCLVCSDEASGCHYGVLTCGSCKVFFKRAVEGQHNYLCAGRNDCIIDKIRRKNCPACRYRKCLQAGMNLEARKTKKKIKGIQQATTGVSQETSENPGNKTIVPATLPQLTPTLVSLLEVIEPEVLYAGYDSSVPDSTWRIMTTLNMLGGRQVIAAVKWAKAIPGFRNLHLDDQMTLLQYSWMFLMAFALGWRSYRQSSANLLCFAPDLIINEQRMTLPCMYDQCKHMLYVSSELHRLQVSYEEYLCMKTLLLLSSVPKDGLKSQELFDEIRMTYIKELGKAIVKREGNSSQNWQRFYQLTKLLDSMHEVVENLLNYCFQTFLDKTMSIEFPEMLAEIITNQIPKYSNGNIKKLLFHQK
How it was run: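 A HeLa cervical cancer line expressing GR and a glucocorticoid response element-driven beta-lactamase gene is treated with compounds for 18 h; LiveBLAzer B/G FRET substrate is then applied and fluorescence read.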

[9] = target: Glucocorticoid receptor (Homo sapiens) (UniProt P04150); assay: qHTS assay to identify small molecule antagonists of the glucocorticoid receptor (GR) signaling pathway (AID 720692; active = well fitted inhibition curve with a large enough effect in the signal ratio in the repeat runs, not every such curve was filed as active; the % refers to the signal ratio)
How it was run: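 GRE-bla HeLa line, dex-stimulated (5 nM final). Compound exposure 18 h, 37 C. Beta-lactamase FRET read after 2 h RT substrate.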

[10] = qHTS assay to identify small molecule antagonists of the glucocorticoid receptor (GR) signaling pathway - cell viability counter screen (AID 720693); also: nearly all actives have a fitted effect of over 55% in size
[11] = qHTS assay for identifying genotoxic compounds that show differential cytotoxicity against isogenic chicken DT40 cell lines with known DNA damage response pathways - wild type cell line (AID 743012); also: nearly all actives have a fitted effect of over 60% in size; also: potency is read from the fitted curve at half-maximal effect
How it was run: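 300 wt DT40 cells/well; cpd (DMSO) pintool-transferred after ~0.5 h at 37 C/5% CO2; 40 h incubation; CellTiter-Glo added, 30 min RT; luminescence read.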

[12] = qHTS assay for identifying genotoxic compounds that show differential cytotoxicity against isogenic chicken DT40 cell lines with known DNA damage response pathways - Rad54/Ku70 mutant cell line (AID 743015); also: nearly all actives have a fitted effect of over 60% in size; also: potency is read from the fitted curve at half-maximal effect
[13] = qHTS assay to identify small molecule antagonists of the androgen receptor (AR) signaling pathway - cell viability counter screen (AID 743033; also: nearly all actives have a fitted effect of over 45% in size)
[14] = qHTS assay to identify small molecule antagonists of the androgen receptor (AR) signaling pathway using the MDA cell line - cell viability counter screen (AID 743041; also: nearly all actives have a fitted effect of over 45% in size)
How it was run: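 Viability read by CellTiter-Fluor fluorescence in the same wells as the antagonist screen, added after 15.5 h of a 16 h, 37C exposure. Human breast carcinoma MDA-kb2 AR-luc cells, compounds co-dosed with agonist R1881.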

[15] = qHTS assay to test for compound auto fluorescence at 460 nm (blue) in HepG2 cell free culture (AID 720685)
How it was run: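 Cell-free plates of MEM plus 10% FBS received 23 nL compound or DMSO vehicle; blue-channel (405/460 nm) intensity scored against triamterene as reference fluorophore.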

[16] = qHTS assay for identifying genotoxic compounds that show differential cytotoxicity against isogenic chicken DT40 cell lines with known DNA damage response pathways - Rev3 mutant cell line (AID 743014); also: nearly all actives have a fitted effect of over 55% in size; also: potency is read from the fitted curve at half-maximal effect
[17] = qHTS assay to identify small molecule antagonists of the thyroid receptor (TR) signaling pathway - cell viability counter screen (AID 743064); also: nearly all actives have a fitted effect of over 50% in size; also: potency is read from the fitted curve at half-maximal effect
How it was run: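 Rat GH3 pituitary tumor cells stably expressing two TR response elements driving luciferase were plated, rested 4 h, then dosed with library compounds and T3 (1 nM final). After 23.5 h at 37 °C, CellTiter-Fluor was added for 30 min and fluorescence recorded.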
% is scaled to controls: 0 for no effect and ±100 for the full control effect.

O=C1CC(=O)NC(=O)N1
inactive: outcome [1] | outcome [2] | outcome [3] | outcome [4] | outcome [5] | outcome [6] | outcome [7] | Potency [8] | Potency [9] | Potency [10] | Potency [11] | Potency [12] | Potency [13] | Potency [14]

[P]#[In]
inactive: outcome [1] | outcome [2] | outcome [3] | outcome [4] | outcome [5] | outcome [6] | outcome [7] | Potency [8] | Potency [9] | Potency [10] | Potency [11] | Potency [12] | Potency [13] | Potency [14]

CCC(=O)OC1(c2ccccc2)CCN(C)CC1
inactive: outcome [1] | outcome [3] | outcome [4] | outcome [5] | outcome [15] | outcome [6] | outcome [7] | Potency [8] | Potency [9] | Potency [12] | Potency [13] | Potency [14]

COP(=O)(OC)O/C(C)=C/C(=O)N(C)C
inactive: outcome [1] | outcome [3] | outcome [4] | outcome [5] | outcome [15] | outcome [6] | outcome [7] | Potency [11] | Potency [16] | Potency [12] | Potency [13] | Potency [14] | Potency [17]

CC(C)(C)C(=O)Cl
inactive: outcome [1] | outcome [3] | outcome [4] | outcome [5] | outcome [15] | outcome [6] | outcome [7] | Potency [8] | Potency [9] | Potency [10] | Potency [11] | Potency [16] | Potency [12] | Potency [13] | Potency [14] | Potency [17]

CCNP(=S)(OC)O/C(C)=C/C(=O)OC(C)C (configuration not stated)
inactive: outcome [1] | outcome [3] | outcome [4] | outcome [5] | outcome [15] | outcome [6] | outcome [7] | Potency [8] | Potency [9] | Potency [10] | Potency [13]
active: Potency [11] 61.1 µM | Potency [16] 34.4 µM | Potency [12] 54.5 µM

C#CC(C)(C)O
inactive: outcome [1] | outcome [3] | outcome [4] | outcome [5] | outcome [6] | outcome [7] | Potency [10] | Potency [11] | Potency [16] | Potency [12] | Potency [13] | Potency [14] | Potency [17]

O=P(O)(O)c1ccccc1
inactive: outcome [1] | outcome [3] | outcome [4] | outcome [5] | outcome [15] | outcome [6] | outcome [7] | Potency [10] | Potency [12] | Potency [13] | Potency [14] | Potency [17]

CCOP(=O)(CN(CCO)CCO)OCC
inactive: outcome [1] | outcome [3] | outcome [4] | outcome [5] | outcome [15] | outcome [6] | outcome [7] | Potency [8] | Potency [9] | Potency [10] | Potency [11] | Potency [16] | Potency [12] | Potency [13] | Potency [14] | Potency [17]

CCCCS(=O)(=O)Cl
inactive: outcome [1] | outcome [3] | outcome [4] | outcome [5] | outcome [15] | outcome [6] | outcome [7] | Potency [8] | Potency [10] | Potency [16] | Potency [12] | Potency [13] | Potency [14] | Potency [17]

CC(O)CCl (configuration not stated)
inactive: outcome [1] | outcome [3] | outcome [4] | outcome [5] | outcome [15] | outcome [6] | outcome [7] | Potency [8] | Potency [9] | Potency [11] | Potency [16] | Potency [12] | Potency [13] | Potency [14]

Cn1c(N)nc2c3cccnc3ccc21
active: Potency [17] 26 µM
inactive: outcome [1] | outcome [3] | outcome [4] | outcome [5] | outcome [6] | outcome [7] | Potency [10] | Potency [11] | Potency [12] | Potency [13] | Potency [14]

Cc1ccc(-c2nc3ccc(C)cn3c2CC(=O)N(C)C)cc1
active: Potency [8] 23.9 µM
inactive: outcome [1] | outcome [3] | outcome [4] | outcome [5] | outcome [15] | outcome [6] | outcome [7] | Potency [11] | Potency [16] | Potency [12] | Potency [13] | Potency [14]

CC(=O)CN(CC(C)=O)N=O
inactive: outcome [1] | outcome [3] | outcome [4] | outcome [5] | outcome [15] | outcome [6] | outcome [7] | Potency [8] | Potency [10] | Potency [11] | Potency [16] | Potency [12] | Potency [13] | Potency [14] | Potency [17]

C[C@@H](N)[C@@H](O)c1ccccc1
inactive: fluorescence, % of fluorescein [1] 0.072% [at 18.6 µM] | activity change [3] -0.0136% [at 18.6 µM] | fluorescence, % of fluorescent control [4] 0.0965% [at 18.6 µM] | fluorescence, % of Rose Bengal [5] 0.843% [at 18.6 µM] | fluorescence, % of fluorescent control [15] -0.105% [at 18.6 µM] | fluorescence, % of fluorescein control [6] 0.0244% [at 18.6 µM] | fluorescence, % of fluorescent control [7] -0.0421% [at 18.6 µM] | Potency [8] | Potency [9] | Potency [10] | Potency [13] | Potency [14] | Potency [17]

CC[C@H](O)C(C[C@H](C)N(C)C)(c1ccccc1)c1ccccc1
active: Potency [11] 62.3 µM
inactive: outcome [1] | outcome [3] | outcome [4] | outcome [5] | outcome [6] | outcome [7] | Potency [8] | Potency [9] | Potency [10] | Potency [13] | Potency [14]

CC(C)(C)NC[C@H](O)c1ccc(O)cc1Cl
inactive: outcome [1] | outcome [3] | outcome [4] | outcome [5] | outcome [15] | outcome [6] | outcome [7] | Potency [11] | Potency [16] | Potency [12] | Potency [13] | Potency [14] | Potency [17]

NC(=O)CS(=O)C(c1ccccc1)c1ccccc1 (configuration not stated)
inactive: outcome [1] | outcome [3] | outcome [4] | outcome [5] | outcome [6] | outcome [7] | Potency [8] | Potency [9] | Potency [11] | Potency [16] | Potency [12] | Potency [13] | Potency [14] | Potency [17]

NNCc1ccccc1
inactive: outcome [1] | outcome [3] | outcome [4] | outcome [5] | outcome [15] | outcome [6] | outcome [7] | Potency [8] | Potency [11] | Potency [12] | Potency [13] | Potency [14] | Potency [17]

From PubChem BioAssay (Tox21)
